Data on 22 sequences can be found in the OligoGym collection.
Also: reference of the scale not given here.

In the first assay the target is SSR4. The experiment in a line: pooled miR-30 sensor sort-seq; sequence = guide strand. The note with it: shRNA.
In the case of TGACTGTAAACAGAGGCGGGAT, the sensor-assay potency score (higher = more potent) was -0.672. Still for that read-out and setting: the figure for TATTCCTCTGAGCCTTCCTGAG is -1.63; for TAACCTCATAGGTGCCTGCGTG it is -0.73. Same read-out and setting: the figure for AATCTAACCTCATAGGTGCCTG is -0.709; for TAGTAGGAAGGGGTGATCTGGG it is -0.671; for TCGTCGAAGAATCTAACCTCAT it is -1.5.

TAGATCACAAGGCCGATCGCCG: the sensor-assay potency score (higher = more potent) was -0.829. As for TCAGAAGTGGTGTAGTAGGAAG, the sensor-assay potency score (higher = more potent) was -1.28.

In turn, AAGTAGTAGATCACAAGGCCGA registered a sensor-assay potency score (higher = more potent) of -0.597. Take AAGAATCTAACCTCATAGGTGC: the sensor-assay potency score (higher = more potent) stood at 0.237.

A further assay has as its target SSTR1. The assay is described as above. The note with it: shRNA.
On to TTTAGGATGTAGATGTTGGTGG, for which the sensor-assay potency score (higher = more potent) is -0.196. Still for that read-out and setting: the same measure for TAAGGTGATCTTGCGCTCCGAG: 0.115; for TAAACAAGAAAATAACTTCTTA: -0.323. Still for that read-out and setting: the figure for TAAATTTGTATCCTCTTAGAAG is -1.31. As for TTAGATCTTTCTCAAGTCCAAC, the sensor-assay potency score (higher = more potent) was -1.71.

In turn, TGAGTTGTTAATGAGTTCGTGA returned a sensor-assay potency score (higher = more potent) of -0.0506.

Take TTCAATAGTGATTTTAACCATT: the sensor-assay potency score (higher = more potent) was -0.629. Still for that read-out and setting: the figure for TTGGTCTTTGAAAACGCGCAGT is -0.784; for TAGATGACCATAGAGTTCCCAC it is -0.705. Same read-out and setting: the figure for TTTTGAGATACACTGGAGCAGG is -0.72; for TATCATTTATGTATTATCCTAA it is -0.0617. The same measure, in the same setting: the same measure for TTGGAAGTCTTCCACACTGTAG: -0.86.
